Among the data in ChEMBL document CHEMBL1961873, “Compounds: GSK PKIS; Assays: Nanosyn kinase panel” (2012) are inhibition values, retold here.

Assay [1] concerns Epidermal growth factor receptor (Homo sapiens), P00533 [T790M]. Conditions: at 1 µM.
For assay [2], the system named is Epidermal growth factor receptor (Homo sapiens), P00533 [L858R,T790M]. Conditions: at 0.1 µM.
Assay [3] has the same test system. Conditions: at 1 µM.
Assay [4] concerns the target Ephrin type-A receptor 2 (Homo sapiens) (UniProt P29317). Conditions: at 0.1 µM.
Assay [5] shares this target. Conditions: at 1 µM.
Assay [6] deals with T1, Ephrin type-A receptor 3 (Homo sapiens) (UniProt P29320).
T1 sequence (whole entry): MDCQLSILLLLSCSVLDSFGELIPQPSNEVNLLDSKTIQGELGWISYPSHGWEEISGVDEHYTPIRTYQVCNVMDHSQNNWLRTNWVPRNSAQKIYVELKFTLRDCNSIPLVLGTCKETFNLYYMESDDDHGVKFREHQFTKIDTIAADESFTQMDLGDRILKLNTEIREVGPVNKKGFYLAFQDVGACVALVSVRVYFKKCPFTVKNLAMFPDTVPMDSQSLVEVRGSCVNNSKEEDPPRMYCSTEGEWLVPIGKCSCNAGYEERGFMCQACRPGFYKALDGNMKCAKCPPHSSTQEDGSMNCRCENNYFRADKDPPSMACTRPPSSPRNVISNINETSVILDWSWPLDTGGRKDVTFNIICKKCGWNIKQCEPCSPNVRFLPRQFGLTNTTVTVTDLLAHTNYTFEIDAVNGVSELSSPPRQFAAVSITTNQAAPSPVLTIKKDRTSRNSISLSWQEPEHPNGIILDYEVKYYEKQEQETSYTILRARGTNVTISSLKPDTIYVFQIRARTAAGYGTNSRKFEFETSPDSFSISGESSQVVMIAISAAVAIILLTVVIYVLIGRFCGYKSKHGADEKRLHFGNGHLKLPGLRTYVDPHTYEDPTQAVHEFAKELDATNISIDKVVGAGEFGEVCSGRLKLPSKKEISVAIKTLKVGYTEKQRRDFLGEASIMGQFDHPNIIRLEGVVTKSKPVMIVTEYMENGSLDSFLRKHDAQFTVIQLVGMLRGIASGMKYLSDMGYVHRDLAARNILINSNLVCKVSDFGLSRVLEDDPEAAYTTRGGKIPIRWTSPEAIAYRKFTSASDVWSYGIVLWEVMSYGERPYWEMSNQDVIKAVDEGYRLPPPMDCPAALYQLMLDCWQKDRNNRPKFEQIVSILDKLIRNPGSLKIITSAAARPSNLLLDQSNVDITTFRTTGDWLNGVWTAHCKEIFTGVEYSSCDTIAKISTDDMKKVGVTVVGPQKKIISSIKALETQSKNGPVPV
Conditions: at 0.1 µM.

Assay [7] addresses T1, Ephrin type-A receptor 3 (Homo sapiens). Conditions: at 1 µM.
In assay [8] the target is Ephrin type-A receptor 4 (Homo sapiens) (UniProt P54764). Conditions: at 0.1 µM.
Sequence of Ephrin type-A receptor 4 (Homo sapiens) (P54764 whole entry): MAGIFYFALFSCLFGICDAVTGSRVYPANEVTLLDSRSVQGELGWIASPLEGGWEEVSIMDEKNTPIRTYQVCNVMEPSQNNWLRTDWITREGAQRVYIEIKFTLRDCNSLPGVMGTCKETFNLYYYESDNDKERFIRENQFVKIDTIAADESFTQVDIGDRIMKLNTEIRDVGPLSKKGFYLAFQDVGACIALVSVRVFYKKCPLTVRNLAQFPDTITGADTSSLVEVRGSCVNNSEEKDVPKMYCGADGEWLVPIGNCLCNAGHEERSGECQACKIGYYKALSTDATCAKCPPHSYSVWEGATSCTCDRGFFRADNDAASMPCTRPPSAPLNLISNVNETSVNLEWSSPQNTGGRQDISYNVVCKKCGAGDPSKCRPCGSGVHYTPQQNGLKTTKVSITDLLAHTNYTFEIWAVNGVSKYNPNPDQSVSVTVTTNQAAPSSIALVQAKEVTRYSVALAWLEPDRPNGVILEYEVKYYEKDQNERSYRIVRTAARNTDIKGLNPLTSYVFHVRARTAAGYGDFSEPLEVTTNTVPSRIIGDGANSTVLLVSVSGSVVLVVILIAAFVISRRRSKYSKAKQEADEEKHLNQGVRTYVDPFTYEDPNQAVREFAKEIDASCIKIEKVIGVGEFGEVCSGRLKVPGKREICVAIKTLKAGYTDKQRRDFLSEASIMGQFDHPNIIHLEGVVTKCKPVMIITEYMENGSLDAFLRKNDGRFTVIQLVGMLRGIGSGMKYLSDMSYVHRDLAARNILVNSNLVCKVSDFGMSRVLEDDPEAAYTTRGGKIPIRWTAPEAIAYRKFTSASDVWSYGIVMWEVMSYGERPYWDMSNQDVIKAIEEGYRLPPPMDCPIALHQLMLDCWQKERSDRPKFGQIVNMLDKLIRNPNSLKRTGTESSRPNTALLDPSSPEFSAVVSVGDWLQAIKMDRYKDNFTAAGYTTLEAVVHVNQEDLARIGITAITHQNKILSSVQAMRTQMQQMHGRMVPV
Assay [9] shares this target. Conditions: at 1 µM.
The target in assay [10] is T2, Ephrin type-B receptor 2 (Homo sapiens) (UniProt P29323).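 Also: reported as mean inhibition of EPHB2, from the GSK PKIS dataset.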
T2 sequence (whole entry): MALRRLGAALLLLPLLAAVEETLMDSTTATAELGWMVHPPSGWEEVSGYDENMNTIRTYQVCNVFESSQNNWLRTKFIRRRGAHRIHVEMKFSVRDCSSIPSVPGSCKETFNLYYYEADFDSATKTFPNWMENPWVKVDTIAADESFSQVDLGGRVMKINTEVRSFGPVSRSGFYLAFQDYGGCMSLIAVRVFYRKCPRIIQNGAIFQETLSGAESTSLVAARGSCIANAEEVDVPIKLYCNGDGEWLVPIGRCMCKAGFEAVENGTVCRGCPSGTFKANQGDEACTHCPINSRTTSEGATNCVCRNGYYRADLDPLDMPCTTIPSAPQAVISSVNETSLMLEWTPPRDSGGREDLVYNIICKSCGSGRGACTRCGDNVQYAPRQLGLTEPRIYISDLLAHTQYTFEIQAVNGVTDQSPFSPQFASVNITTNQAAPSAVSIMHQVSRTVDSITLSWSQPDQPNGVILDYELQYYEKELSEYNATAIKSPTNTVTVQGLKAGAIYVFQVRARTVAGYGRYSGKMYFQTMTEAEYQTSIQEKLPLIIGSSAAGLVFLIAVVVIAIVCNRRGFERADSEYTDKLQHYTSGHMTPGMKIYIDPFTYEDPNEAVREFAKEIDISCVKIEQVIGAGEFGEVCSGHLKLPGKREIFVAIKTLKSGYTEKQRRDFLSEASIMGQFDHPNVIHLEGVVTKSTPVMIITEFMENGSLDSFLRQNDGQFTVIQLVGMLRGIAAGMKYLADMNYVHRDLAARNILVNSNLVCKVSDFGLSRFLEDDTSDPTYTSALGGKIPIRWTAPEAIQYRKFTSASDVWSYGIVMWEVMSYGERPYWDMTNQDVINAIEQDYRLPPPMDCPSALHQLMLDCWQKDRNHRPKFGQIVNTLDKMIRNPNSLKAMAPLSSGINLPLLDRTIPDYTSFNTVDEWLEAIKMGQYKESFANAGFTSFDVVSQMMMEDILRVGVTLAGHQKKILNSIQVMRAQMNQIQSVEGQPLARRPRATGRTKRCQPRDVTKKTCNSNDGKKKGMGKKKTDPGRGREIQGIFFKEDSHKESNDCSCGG
Conditions: at 0.1 µM.

Sequence of Epidermal growth factor receptor (Homo sapiens), P00533 [T790M] (P00533 whole entry T790M): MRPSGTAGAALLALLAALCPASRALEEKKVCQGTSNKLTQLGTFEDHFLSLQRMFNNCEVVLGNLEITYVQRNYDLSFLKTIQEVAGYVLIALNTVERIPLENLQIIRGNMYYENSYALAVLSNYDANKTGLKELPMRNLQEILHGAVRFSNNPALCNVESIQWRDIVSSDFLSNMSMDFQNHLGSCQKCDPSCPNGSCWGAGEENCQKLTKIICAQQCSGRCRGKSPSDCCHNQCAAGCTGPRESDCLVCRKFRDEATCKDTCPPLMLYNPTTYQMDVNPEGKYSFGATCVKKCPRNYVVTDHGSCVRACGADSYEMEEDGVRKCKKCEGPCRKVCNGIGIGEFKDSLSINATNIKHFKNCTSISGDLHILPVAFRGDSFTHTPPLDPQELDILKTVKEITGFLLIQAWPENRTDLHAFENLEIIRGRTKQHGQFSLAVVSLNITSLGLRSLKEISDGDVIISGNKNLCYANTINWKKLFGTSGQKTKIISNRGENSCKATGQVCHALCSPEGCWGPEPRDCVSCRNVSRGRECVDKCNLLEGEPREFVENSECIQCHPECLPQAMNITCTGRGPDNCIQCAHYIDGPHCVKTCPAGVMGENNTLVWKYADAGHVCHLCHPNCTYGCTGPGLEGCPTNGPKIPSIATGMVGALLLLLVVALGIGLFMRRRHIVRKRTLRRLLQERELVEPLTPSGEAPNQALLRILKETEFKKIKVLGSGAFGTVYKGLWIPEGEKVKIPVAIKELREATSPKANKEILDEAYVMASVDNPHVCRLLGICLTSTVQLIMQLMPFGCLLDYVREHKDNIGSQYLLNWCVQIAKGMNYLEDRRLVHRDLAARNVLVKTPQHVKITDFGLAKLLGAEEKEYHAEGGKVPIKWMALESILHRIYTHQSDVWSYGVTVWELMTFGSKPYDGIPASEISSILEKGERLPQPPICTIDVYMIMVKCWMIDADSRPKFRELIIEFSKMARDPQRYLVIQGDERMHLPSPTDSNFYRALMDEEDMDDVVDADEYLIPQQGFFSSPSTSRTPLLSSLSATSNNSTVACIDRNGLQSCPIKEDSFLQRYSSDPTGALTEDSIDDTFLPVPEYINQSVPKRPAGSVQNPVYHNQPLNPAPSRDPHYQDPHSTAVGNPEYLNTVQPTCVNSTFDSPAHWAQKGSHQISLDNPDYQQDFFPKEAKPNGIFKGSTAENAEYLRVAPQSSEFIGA
Sequence of Epidermal growth factor receptor (Homo sapiens), P00533 [L858R,T790M] (P00533 whole entry T790M/L858R, looked up): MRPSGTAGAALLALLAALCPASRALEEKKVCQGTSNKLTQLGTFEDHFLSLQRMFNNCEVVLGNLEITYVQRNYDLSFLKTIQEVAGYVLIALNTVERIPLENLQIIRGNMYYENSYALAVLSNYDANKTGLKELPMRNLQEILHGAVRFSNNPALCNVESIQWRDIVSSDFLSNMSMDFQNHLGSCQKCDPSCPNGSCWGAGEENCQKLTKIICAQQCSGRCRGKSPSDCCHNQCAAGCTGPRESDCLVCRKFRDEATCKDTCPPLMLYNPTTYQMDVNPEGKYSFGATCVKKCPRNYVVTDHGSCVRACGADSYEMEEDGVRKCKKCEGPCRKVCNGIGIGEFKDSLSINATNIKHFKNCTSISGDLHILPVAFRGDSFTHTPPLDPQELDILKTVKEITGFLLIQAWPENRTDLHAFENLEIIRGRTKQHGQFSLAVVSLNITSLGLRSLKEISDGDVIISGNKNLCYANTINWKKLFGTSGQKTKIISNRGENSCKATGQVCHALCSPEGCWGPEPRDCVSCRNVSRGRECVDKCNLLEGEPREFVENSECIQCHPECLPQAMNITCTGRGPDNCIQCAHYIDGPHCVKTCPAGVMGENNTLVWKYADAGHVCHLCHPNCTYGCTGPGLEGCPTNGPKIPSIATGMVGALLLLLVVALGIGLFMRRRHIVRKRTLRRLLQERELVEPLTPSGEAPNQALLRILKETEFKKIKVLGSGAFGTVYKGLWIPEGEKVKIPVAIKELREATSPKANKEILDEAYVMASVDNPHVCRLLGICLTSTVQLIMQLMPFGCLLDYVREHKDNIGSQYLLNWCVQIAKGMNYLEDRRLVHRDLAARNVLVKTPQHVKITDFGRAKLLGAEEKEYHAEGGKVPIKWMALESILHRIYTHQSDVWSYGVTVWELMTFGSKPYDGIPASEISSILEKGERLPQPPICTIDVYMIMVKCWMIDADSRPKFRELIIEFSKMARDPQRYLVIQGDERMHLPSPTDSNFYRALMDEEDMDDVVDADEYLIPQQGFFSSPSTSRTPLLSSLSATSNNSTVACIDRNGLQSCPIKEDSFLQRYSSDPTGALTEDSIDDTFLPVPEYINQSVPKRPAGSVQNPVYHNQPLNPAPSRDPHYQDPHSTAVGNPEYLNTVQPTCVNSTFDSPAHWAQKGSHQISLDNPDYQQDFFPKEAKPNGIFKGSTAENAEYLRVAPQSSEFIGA
Sequence of Ephrin type-A receptor 2 (Homo sapiens) (P29317 whole entry): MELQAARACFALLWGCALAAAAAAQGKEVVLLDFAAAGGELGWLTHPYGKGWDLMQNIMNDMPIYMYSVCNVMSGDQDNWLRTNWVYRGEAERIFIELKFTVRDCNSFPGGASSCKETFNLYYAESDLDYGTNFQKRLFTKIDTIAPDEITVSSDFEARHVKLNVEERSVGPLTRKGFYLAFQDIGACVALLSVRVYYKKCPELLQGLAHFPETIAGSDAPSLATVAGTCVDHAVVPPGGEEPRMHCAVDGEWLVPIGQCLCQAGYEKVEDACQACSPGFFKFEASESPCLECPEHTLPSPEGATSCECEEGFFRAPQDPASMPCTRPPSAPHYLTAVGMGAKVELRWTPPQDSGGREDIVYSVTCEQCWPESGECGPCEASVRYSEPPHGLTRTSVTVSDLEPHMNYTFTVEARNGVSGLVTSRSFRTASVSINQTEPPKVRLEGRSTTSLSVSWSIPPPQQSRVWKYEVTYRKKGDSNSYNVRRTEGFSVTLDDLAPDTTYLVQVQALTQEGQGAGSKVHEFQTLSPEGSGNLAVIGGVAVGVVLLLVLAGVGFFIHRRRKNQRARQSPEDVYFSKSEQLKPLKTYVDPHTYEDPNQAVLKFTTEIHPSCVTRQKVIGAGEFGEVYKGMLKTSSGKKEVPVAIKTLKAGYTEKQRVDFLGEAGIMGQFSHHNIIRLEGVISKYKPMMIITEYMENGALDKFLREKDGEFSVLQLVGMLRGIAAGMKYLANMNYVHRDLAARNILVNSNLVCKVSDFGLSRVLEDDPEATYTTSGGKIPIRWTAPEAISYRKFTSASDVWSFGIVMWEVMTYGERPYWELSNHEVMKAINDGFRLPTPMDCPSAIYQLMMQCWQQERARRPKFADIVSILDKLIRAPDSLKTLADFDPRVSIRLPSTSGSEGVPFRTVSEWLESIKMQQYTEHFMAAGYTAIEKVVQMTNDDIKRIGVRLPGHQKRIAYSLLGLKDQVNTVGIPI

Regarding `Cc1c2ccc(N(C)c3ccnc(Nc4cccc(S(N)(=O)=O)c4)n3)cc2nn1C`, the inhibition in assay [1] was 3.28%; in [2], 2.62%; in [3], 13.1%; in [4] it was -1.48%; in assay [5], 2.19%; in assay [6], 0.79%. Further, the inhibition stood at 2.97% in [7], 8.51% in assay [8], 14.2% in assay [9] and 5.88% in [10].

For `COc1cc(Nc2ncc(-c3ccccc3)o2)cc(OC)c1`, the inhibition in assay [1] is 1.99%; in assay [2] it was 0.93%; in assay [3], 0.21%; in assay [4] it was 2.21%; in assay [5], 2.39%; in assay [6], 3.02%. The inhibition in assay [7] was 8.57%; in assay [8], 8.98%; in [9] it was 13.7%; in [10] it was 8.98%.

For the compound `CS(=O)(=O)Nc1ccc(-c2cc(-c3ccccc3)cc(C(N)=O)c2N)cc1`, the inhibition was -0.33% in assay [1]; 1.11% in [2]; 1.75% in [3]; -3.41% in assay [4]; -2.62% in [5]; 0.48% in assay [6]. For the same compound, the inhibition in [7] was -0.2%; in [8], 1.75%; in assay [9], 4.07%; in assay [10] it was 6.68%.

Consider `CCS(=O)(=O)c1ccc(OC)c(Nc2ncc(-c3cccc(F)c3)o2)c1`, for which the inhibition in assay [1] came to 3.03%; in [2], 5.67%; in [3] it was 2.98%; in assay [4] it was 2.15%; in [5], 9.85%; in assay [6] it was 8.12%. For the same compound, the inhibition in assay [7] worked out at 17%; in assay [8] it was 11.3%; in assay [9], 33.5%; in assay [10], 18.5%.

As for `COc1cccc(Nc2nccc(-c3cnn4ncccc34)n2)c1`, the inhibition was 1.13% in assay [1]; 4.75% in assay [2]; 9.99% in assay [3]; 1.1% in assay [4]; 12.2% in assay [5]; 4.37% in assay [6]. Moreover, the inhibition in assay [7] turned out to be 8.81%; in assay [8], 9.73%; in assay [9] it was 36.6%; in [10], 9.43%.

Consider `CS(=O)(=O)CCNCc1ccc(-c2ccc3ncnc(Nc4ccc(OCc5cccc(C(F)(F)F)c5)cc4)c3c2)o1`, for which the inhibition in assay [1] amounted to 1.6%; in assay [2] it was 0.98%; in assay [3] it was 3.77%; in assay [4], 0.34%; in assay [5] it was 0.55%; in assay [6], 2.95%. Further, the inhibition worked out at 2.34% in assay [7], 6.4% in assay [8], 8.61% in assay [9] and 7.05% in assay [10].

Turning to `OCCCNc1nccc(-c2c(-c3ccc(F)cc3)nn3cc(C(F)(F)F)ccc23)n1`, the inhibition in assay [1] was -0.33%; in assay [2], -1.34%; in assay [3], 5.46%; in [4], 1.26%; in assay [5], 1.9%; in assay [6], 2.86%. Further, the inhibition is 3.67% in assay [7], 8.53% in [8], 13.3% in assay [9] and 8.48% in assay [10].

On to `COC(=O)Nc1nc2ccc(Oc3ccc(NC(=O)Nc4cc(C(F)(F)F)ccc4F)cc3)cc2s1`, for which the inhibition in assay [1] was -0.72%; in assay [2] it was 1.64%; in [3], -2.5%; in assay [4] it was 63.5%; in [5], 93.5%; in [6], 51.3%. In addition, the inhibition in assay [7] was determined as 68.4%; in [8] it was 83.3%; in assay [9], 86.1%; in assay [10] it was 74.1%.

With `COc1ccc(-c2nn3ncccc3c2-c2ccnc(Nc3ccc(F)c(F)c3)n2)cc1`, the inhibition in assay [1] was 6.23%; in [2], 3.78%; in [3], 8.64%; in [4], 2.87%; in assay [5], -0.08%; in [6], 3.49%. In addition, the inhibition in assay [7] came to 6.3%; in [8] it was 8.99%; in [9], 16.4%; in assay [10], 7.75%.

With `c1cnn2ncc(-c3ccnc(NCCCN4CCOCC4)n3)c2c1`, the inhibition was 1.66% in assay [1]; -1.49% in assay [2]; 0.81% in assay [3]; -0.74% in [4]; -1.53% in [5]; 2.9% in assay [6]. In addition, the inhibition worked out at 6.16% in assay [7], 10% in [8], 5.87% in assay [9] and 6.81% in assay [10].

For orientation: inhibition means the change of the read-out against control, counted positive when it falls.
